In PubChem BioAssay AID1159580 (chemical genetic matrix, 2015):
In all, about 5,500 compounds went through this assay and about 2,000 (36%) were called active. Roughly 18% stayed inconclusive and do not appear here. Rule as the data show it: active = normalized growth mostly below about 0.91 (no sharp cut-off); inconclusive = no clear call, values can overlap the other calls; inactive = mostly above about 0.92. The list shows a part of the results.

Experiment: chemical genetic growth profiling, strain panel (AID 1159580);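 also: tested at 20 µM; growth read once vehicle control cultures reached saturation at 30 °C; 1 = growth at the plate median or of vehicle wells; lower values mean less growth of the strain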
Conditions: growth OD
[1] = S. cerevisiae deletion strains, locus YCL061C, strain MRC1, stronger effect = lower value
[2] = S. cerevisiae deletion strains, locus YHR030C, strain SLT2, stronger effect = lower value

Measured: normalized growth

COc1cc(/C=C/C(=O)/C=C(O)/C=C/c2ccc(O)c(OC)c2)ccc1O
inactive: S. cerevisiae deletion strains, locus YJR066W, strain TOR1, stronger effect = lower value 0.828
active: S. cerevisiae deletion strains, locus YAL021C, strain ccr4, stronger effect = lower value 0.0789 | S. cerevisiae deletion strains, locus YAL026C, strain drs2, stronger effect = lower value 0.118 | S. cerevisiae deletion strains, locus YAL030W, strain snc1, stronger effect = lower value 0.157 | S. cerevisiae deletion strains, locus YBL061C, strain skt5, stronger effect = lower value 0.175 | S. cerevisiae deletion strains, locus YBR009C, strain hhf1, stronger effect = lower value 0.149 | S. cerevisiae deletion strains, locus YBR023C, strain chs3, stronger effect = lower value 0.172 | S. cerevisiae deletion strains, locus YBR171W, strain sec66, stronger effect = lower value 0.132 | S. cerevisiae deletion strains, locus YBR231C, strain swc5, stronger effect = lower value 0.091 | S. cerevisiae deletion strains, locus YBR279W, strain paf1, stronger effect = lower value 0.307 | S. cerevisiae deletion strains, locus YCL011C, strain gbp2, stronger effect = lower value 0.184 | S. cerevisiae deletion strains, locus YCL016C, strain dcc1, stronger effect = lower value 0.4 | [1] 0.216 | S. cerevisiae deletion strains, locus YCL069W, strain vba3, stronger effect = lower value 0.224 | S. cerevisiae deletion strains, locus YCR088W, strain abp1, stronger effect = lower value 0.265 | S. cerevisiae deletion strains, locus YDL005C, strain med2, stronger effect = lower value 0.089 | S. cerevisiae deletion strains, locus YDL040C, strain nat1, stronger effect = lower value 0.0875 | S. cerevisiae deletion strains, locus YDR001C, strain nth1, stronger effect = lower value 0.249 | S. cerevisiae deletion strains, locus YDR069C, strain doa4, stronger effect = lower value 0.0822 | S. cerevisiae deletion strains, locus YDR137W, strain rgp1, stronger effect = lower value 0.149 | S. cerevisiae deletion strains, locus YDR159W, strain sac3, stronger effect = lower value 0.112 | S. cerevisiae deletion strains, locus YDR195W, strain ref2 0.156 | S. cerevisiae deletion strains, locus YDR297W, strain sur2, stronger effect = lower value 0.187 | S. cerevisiae deletion strains, locus YDR334W, strain swr1, stronger effect = lower value 0.109 | S. cerevisiae deletion strains, locus YDR335W, strain msn5, stronger effect = lower value 0.0992 | S. cerevisiae deletion strains, locus YDR392W, strain spt3, stronger effect = lower value 0.14 | S. cerevisiae deletion strains, locus YEL003W, strain gim4, stronger effect = lower value 0.0989 | S. cerevisiae deletion strains, locus YEL037C, strain rad23, stronger effect = lower value 0.155 | S. cerevisiae deletion strains, locus YEL061C, strain CIN8 (second series), stronger effect = lower value 0.243 | S. cerevisiae deletion strains, locus YER015W, strain faa2, stronger effect = lower value 0.119 | S. cerevisiae deletion strains, locus YER016W, strain bim1, stronger effect = lower value 0.396 | S. cerevisiae deletion strains, locus YER111C, strain swi4, stronger effect = lower value 0.094 | S. cerevisiae deletion strains, locus YER155C, strain BEM2 (second series), stronger effect = lower value 0.242 | S. cerevisiae deletion strains, locus YFR010W, strain ubp6, stronger effect = lower value 0.187 | S. cerevisiae deletion strains, locus YGL167C, strain pmr1, stronger effect = lower value 0.177 | S. cerevisiae deletion strains, locus YGL173C, strain kem1, stronger effect = lower value 0.107 | S. cerevisiae deletion strains, locus YGL227W, strain vid30, stronger effect = lower value 0.507 | S. cerevisiae deletion strains, locus YGL240W, strain doc1, stronger effect = lower value 0.399 | S. cerevisiae deletion strains, locus YGL253W, strain hxk2, stronger effect = lower value 0.224 | S. cerevisiae deletion strains, locus YHR013C, strain ard1, stronger effect = lower value 0.178 | S. cerevisiae deletion strains, locus YHR027C, strain rpn1, stronger effect = lower value 0.0816 | [2] 0.653 | S. cerevisiae deletion strains, locus YHR079C, strain IRE1, stronger effect = lower value 0.574 | S. cerevisiae deletion strains, locus YHR142W, strain chs7, stronger effect = lower value 0.0884 | S. cerevisiae deletion strains, locus YJL092W, strain hpr5, stronger effect = lower value 0.222 | S. cerevisiae deletion strains, locus YJL095W, strain BCK1 (second series), stronger effect = lower value 0.0924 | S. cerevisiae deletion strains, locus YJL095W, strain BCK1, stronger effect = lower value 0.546 | S. cerevisiae deletion strains, locus YJL115W, strain asf1, stronger effect = lower value 0.313 | S. cerevisiae deletion strains, locus YJL129C, strain trk1, stronger effect = lower value 0.108 | S. cerevisiae deletion strains, locus YJL154C, strain vps35, stronger effect = lower value 0.251 | S. cerevisiae deletion strains, locus YJL164C, strain tpk1, stronger effect = lower value 0.143 | S. cerevisiae deletion strains, locus YJL166W, strain qcr8, stronger effect = lower value 0.0762 | S. cerevisiae deletion strains, locus YKL160W, strain elf1, stronger effect = lower value 0.433 | S. cerevisiae deletion strains, locus YKR026C, strain gcn3, stronger effect = lower value 0.229 | S. cerevisiae deletion strains, locus YKR091W, strain srl3, stronger effect = lower value 0.304 | S. cerevisiae deletion strains, locus YLL001W, strain dnm1, stronger effect = lower value 0.212 | S. cerevisiae deletion strains, locus YLL026W, stronger effect = lower value 0.131 | S. cerevisiae deletion strains, locus YLL041C, strain sdh2, stronger effect = lower value 0.0974 | S. cerevisiae deletion strains, locus YLR027C, strain aat2, stronger effect = lower value 0.161 | S. cerevisiae deletion strains, locus YLR113W, strain HOG1, stronger effect = lower value 0.227 | S. cerevisiae deletion strains, locus YLR221C, strain rsa3, stronger effect = lower value 0.204 | S. cerevisiae deletion strains, locus YLR258W, strain gsy2, stronger effect = lower value 0.17 | S. cerevisiae deletion strains, locus YLR262C, strain YPT6 (second series), stronger effect = lower value 0.142 | S. cerevisiae deletion strains, locus YLR320W, strain mms22, stronger effect = lower value 0.163 | S. cerevisiae deletion strains, locus YLR342W, strain FKS1, stronger effect = lower value 0.173 | S. cerevisiae deletion strains, locus YLR357W, strain rsc2, stronger effect = lower value 0.34 | S. cerevisiae deletion strains, locus YLR370C, strain arc18, stronger effect = lower value 0.171 | S. cerevisiae deletion strains, locus YLR384C, strain iki3, stronger effect = lower value 0.155 | S. cerevisiae deletion strains, locus YML120C, strain ndi1, stronger effect = lower value 0.115 | S. cerevisiae deletion strains, locus YMR058W, strain fet3, stronger effect = lower value 0.0838 | S. cerevisiae deletion strains, locus YMR125W, strain sto1, stronger effect = lower value 0.16 | S. cerevisiae deletion strains, locus YMR129W, stronger effect = lower value 0.276 | S. cerevisiae deletion strains, locus YMR205C, strain PFK2, stronger effect = lower value 0.134 | S. cerevisiae deletion strains, locus YMR231W, strain pep5, stronger effect = lower value 0.134 | S. cerevisiae deletion strains, locus YNL071W, strain lat1, stronger effect = lower value 0.269 | S. cerevisiae deletion strains, locus YNL183C, strain NPR1, stronger effect = lower value 0.761 | S. cerevisiae deletion strains, locus YNL209W, strain ssb2, stronger effect = lower value 0.0983 | S. cerevisiae deletion strains, locus YNL248C, strain rpa49, stronger effect = lower value 0.443 | S. cerevisiae deletion strains, locus YNL322C, strain KRE1 (second series), stronger effect = lower value 0.16 | S. cerevisiae deletion strains, locus YNR049C, strain mso1, stronger effect = lower value 0.175 | S. cerevisiae deletion strains, locus YOR001W, strain rrp6, stronger effect = lower value 0.139 | S. cerevisiae deletion strains, locus YOR070C, strain gyp1, stronger effect = lower value 0.416 | S. cerevisiae deletion strains, locus YOR080W, strain dia2, stronger effect = lower value 0.0852 | S. cerevisiae deletion strains, locus YOR083W, strain WHI5, stronger effect = lower value 0.203 | S. cerevisiae deletion strains, locus YOR106W, strain vam3, stronger effect = lower value 0.0922 | S. cerevisiae deletion strains, locus YOR231W, strain MKK1, stronger effect = lower value 0.575 | S. cerevisiae deletion strains, locus YOR265W, strain rbl2, stronger effect = lower value 0.159 | S. cerevisiae deletion strains, locus YOR270C, strain vph1, stronger effect = lower value 0.115 | S. cerevisiae deletion strains, locus YOR290C, strain snf2, stronger effect = lower value 0.101 | S. cerevisiae deletion strains, locus YPL051W, strain arl3, stronger effect = lower value 0.118 | S. cerevisiae deletion strains, locus YPL078C, strain atp4, stronger effect = lower value 0.182 | S. cerevisiae deletion strains, locus YPL106C, strain sse1, stronger effect = lower value 0.251 | S. cerevisiae deletion strains, locus YPL240C, strain hsp82, stronger effect = lower value 0.294 | S. cerevisiae deletion strains, locus YPL256C, strain CLN2, stronger effect = lower value 0.494

COc1cc(/C=C2\NC(=O)NC2=O)ccc1O
inactive: S. cerevisiae deletion strains, locus YAL013W, strain DEP1, stronger effect = lower value 1 | S. cerevisiae deletion strains, locus YBR229C, strain ROT2, stronger effect = lower value 0.965 | [1] 1 | S. cerevisiae deletion strains, locus YDL101C, strain DUN1, stronger effect = lower value 0.982 | S. cerevisiae deletion strains, locus YDR150W, strain NUM1, stronger effect = lower value 0.963 | S. cerevisiae deletion strains, locus YEL061C, strain CIN8, stronger effect = lower value 0.956 | S. cerevisiae deletion strains, locus YGR078C, strain PAC10, stronger effect = lower value 0.977 | [2] 0.873 | S. cerevisiae deletion strains, locus YHR087W, strain rtc3, stronger effect = lower value 1.04 | S. cerevisiae deletion strains, locus YJL187C, strain SWE1, stronger effect = lower value 0.982 | S. cerevisiae deletion strains, locus YJR043C, strain POL32, stronger effect = lower value 0.997 | S. cerevisiae deletion strains, locus YJR075W, strain HOC1, stronger effect = lower value 0.976 | S. cerevisiae deletion strains, locus YKL190W, strain CNB1, stronger effect = lower value 0.986 | S. cerevisiae deletion strains, locus YLR039C, strain RIC1, stronger effect = lower value 0.918 | S. cerevisiae deletion strains, locus YLR058C, strain SHM2 (second series), stronger effect = lower value 0.98 | S. cerevisiae deletion strains, locus YLR085C, strain ARP6, stronger effect = lower value 0.941 | S. cerevisiae deletion strains, locus YLR262C, strain YPT6, stronger effect = lower value 0.945 | S. cerevisiae deletion strains, locus YML094W, strain GIM5, stronger effect = lower value 0.989 | S. cerevisiae deletion strains, locus YMR219W, strain ESC1, stronger effect = lower value 0.974 | S. cerevisiae deletion strains, locus YMR263W, strain SAP30, stronger effect = lower value 0.998 | S. cerevisiae deletion strains, locus YMR307W, strain GAS1, stronger effect = lower value 1.07 | S. cerevisiae deletion strains, locus YNL128W, strain TEP1, stronger effect = lower value 0.993 | S. cerevisiae deletion strains, locus YNL153C, strain GIM3, stronger effect = lower value 0.98 | S. cerevisiae deletion strains, locus YNL298W, strain CLA4 (second series), stronger effect = lower value 0.968 | S. cerevisiae deletion strains, locus YNL322C, strain KRE1, stronger effect = lower value 0.996 | S. cerevisiae deletion strains, locus YNR030W, strain Alg12, stronger effect = lower value 1.01 | S. cerevisiae deletion strains, locus YPL055C, strain LGE1, stronger effect = lower value 0.999 | S. cerevisiae deletion strains, locus YPL241C, strain CIN2, stronger effect = lower value 0.975 | S. cerevisiae deletion strains, locus YPR135W, strain CTF4, stronger effect = lower value 0.945 | S. cerevisiae strains, strain wild type, stronger effect = lower value 0.948
